The text below walks through data of PubChem BioAssay (Tox21).

Records with an inconclusive call do not appear. Unmarked numbers belong to inactive results. The source made the active and inactive calls. Calls come from the whole dose curve.
% is set by controls: 0 for no effect and ±100 for the full control effect; potency is the fitted concentration of half-maximal effect.

Acetylcholinesterase (Homo sapiens), sequence (P22303 whole entry, looked up): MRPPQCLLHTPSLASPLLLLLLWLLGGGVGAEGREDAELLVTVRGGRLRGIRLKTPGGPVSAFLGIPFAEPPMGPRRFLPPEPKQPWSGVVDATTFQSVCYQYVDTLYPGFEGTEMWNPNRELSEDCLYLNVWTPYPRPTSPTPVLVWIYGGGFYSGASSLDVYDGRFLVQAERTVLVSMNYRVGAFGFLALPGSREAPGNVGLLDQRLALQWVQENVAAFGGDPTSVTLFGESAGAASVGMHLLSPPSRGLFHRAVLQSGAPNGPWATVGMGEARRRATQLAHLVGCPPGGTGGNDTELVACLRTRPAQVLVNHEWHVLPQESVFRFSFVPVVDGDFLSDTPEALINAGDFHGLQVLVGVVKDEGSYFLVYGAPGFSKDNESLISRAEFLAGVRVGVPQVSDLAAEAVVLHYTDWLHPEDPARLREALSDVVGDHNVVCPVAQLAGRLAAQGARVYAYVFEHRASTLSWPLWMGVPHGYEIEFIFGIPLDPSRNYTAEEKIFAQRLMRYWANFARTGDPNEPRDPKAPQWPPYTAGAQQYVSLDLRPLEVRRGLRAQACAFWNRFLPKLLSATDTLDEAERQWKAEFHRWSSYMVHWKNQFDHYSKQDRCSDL

This assay addresses Acetylcholinesterase (Homo sapiens) (UniProt P22303). The experiment in a line: Acetylcholinesterase (AChE) small molecule antagonists: colormetric cell-based qHTS assay (AID 1347395). Note: nearly all actives have a fitted effect of over 30% in size. Particulars: SH-SY5Y cells AChE activity, colorimetric (Ellman); series mostly up to 115 µM; activity, negative = inhibition: at the top concentration. A digest of the protocol: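 SH-SY5Y cells, plated overnight at 37 C, were exposed to compounds for 30 min at 37 C and 5% CO2. Acetylthiocholine plus DTNB was then added, and thiocholine from endogenous AChE was quantified colorimetrically after 90 min at 37 C.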
Take `O=C(Nc1cccc(C2=NCCN2)c1)Nc1cccc(C2=NCCN2)c1`: the Potency was 3.79 µM (active).

Take `CO[Si](OC)(OC)OC`: the “activity, negative = inhibition” value is 0.614%.

Regarding `CC(C)=NNC(N)=S`, the “activity, negative = inhibition” value is 1.13%.

On to `CC1(C)C2=CCCC(C)(C)[C@]23CC[C@H]1C3`, for which the “activity, negative = inhibition” value is -0.316%.

Consider `Cc1c[nH]c2ccccc12`, for which the “activity, negative = inhibition” value was -2.38% [at 52.9 µM].

Turning to `CCOc1nc(F)cc2nc(S(=O)(=O)Nc3c(Cl)cccc3C(=O)OC)nn12`, the “activity, negative = inhibition” value was -2.57%.

For `Cc1occc(=O)c1O`, the Potency entry is “inactive”.

Take `NC(CO)(CO)CO`: the compound was classed as inactive.

With `CCNC(=O)/C=C/c1cccc(Br)c1`, the “activity, negative = inhibition” value was -2.2% [at 52.9 µM].

Turning to `Oc1ccc(Cc2ccccc2)cc1`, the “activity, negative = inhibition” value is 2.2%.

Regarding `CCCCCCCCCCCCCC(=O)O`, the Potency result is “inactive”.

For the compound `C=CC(=O)OCCCCCCOC(=O)C=C`, the Potency result is “inactive”.

On to `CCCCNS(=O)(=O)c1ccccc1`, for which the Potency result was “inactive”.

For the compound `CSc1ccc(Cl)cc1`, the Potency entry was “inactive”.

Consider `CC(=O)[C@@]1(O)CC[C@H]2[C@@H]3C[C@H](C)C4=CC(=O)CC[C@]4(C)[C@H]3CC[C@@]21C`, for which the “activity, negative = inhibition” value is 1.5% [at 52.9 µM].

Take `CCN[C@H]1CN(CCCOC)S(=O)(=O)c2sc(S(N)(=O)=O)cc21`: the “activity, negative = inhibition” value is 2.18% [at 52.9 µM].

On to `O=C(O)CC(C(=O)O)C(CC(=O)O)C(=O)O` (configuration not stated), for which the Potency entry is “inactive”.

Regarding `CCCCCCCCCOC(=O)CCCCC(=O)OCCCCCCC`, the “activity, negative = inhibition” value is -1.22%.

For `O=C(O)c1cccc(O)c1`, the “activity, negative = inhibition” value was -3.48%.

As to `CC(C)CC(=O)CC(C)CC(C)C` (configuration not stated), the Potency result was “inactive”.

As to `NC(Cc1c[nH]c2ccccc12)C(=O)O` (configuration not stated), the “activity, negative = inhibition” value is -0.893% [at 52.9 µM].

With `CCCCOCCOCCSC#N`, the Potency entry was “inactive”.

With `ONc1ccccc1`, the “activity, negative = inhibition” value was 3.03%.

For `COc1ccc(CCC(C)=O)cc1`, the Potency result is “inactive”.

With `CCCCCCOC(=O)C(C)C`, the “activity, negative = inhibition” value was 4.09%.

As to `C=CC(=O)CCCCC`, the “activity, negative = inhibition” value was -0.303%.

Take `c1ccc2c(c1)-c1cccc3c1c-2cc1ccccc13`: the Potency result is “inactive”.
